Potency and outcome data for eight molecules are collected here from PubChem BioAssay (Tox21).

Several values for one entry are separate records, joined by “and”; a condition that tells them apart may be missing. Identical values can stand only once. Inconclusive results are not listed. Activity calls are given as the source filed them. Unless noted, the call rests on the fitted dose curve; in most records, active means well fitted curve in the direction sought with a large enough effect in the repeat runs; inconclusive means weak or mixed curves; inactive means no such curve, though single readings can be large; an effect the other way counts as inactive or inconclusive.

A short description of test [1]: qHTS assay to identify small molecule agonists of the androgen receptor (AR) signaling pathway in the presence of an antagonist - cell viability counter screen (AID 1259379).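 Further: MDA-kb2 human breast cancer cells carrying an MMTV luciferase reporter; series mostly up to about 92 µM; nearly all actives have a fitted effect of over 25% in size.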 A digest of the protocol:
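In MDA-kb2 cells (human breast carcinoma, MMTV-luciferase), compounds at 15 concentrations plus 3.0uM nilutamide; 16 hr, 37C, 0% CO2; CellTiter-Fluor fluorescence read for viability.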

Test [2] in a line: qHTS assay to identify small molecule agonists of the estrogen receptor beta (ER-beta) signaling pathway - cell viability counter screen (AID 1259380). Further: nearly all actives have a fitted effect of over 30% in size. Further: potency means the concentration at half of the fitted maximal effect. In short, it runs like this:
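Viability of ER-beta-UAS-bla HEK293T cells was determined by CellTiter-Glo luminescence following 16 hr treatment with test compounds at 37C.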
(In qHTS, concentration-response curves come from the screen itself.)

The target in test [3] is Androgen receptor (Homo sapiens) (UniProt P10275). Briefly: qHTS assay to identify small molecule agonists of the androgen receptor (AR) signaling pathway in the presence of an antagonist (AID 1259381; calls by dose curve; further: nearly all actives have a fitted effect of over 15% in size; further: potency means the concentration at half of the fitted maximal effect). A digest of the protocol:
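Here, 15-concentration compound series were pin-transferred onto MDA-kb2 MMTV-luciferase cells already dosed with nilutamide (3.0uM final). After 16hr at 37C, ONE-Glo was added and luminescence read 30min later at room temperature.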

Test [4] in a line: qHTS assay to identify small molecule antagonists of the estrogen receptor beta (ER-beta) signaling pathway - cell viability counter screen (AID 1259382). Further: nearly all actives have a fitted effect of over 55% in size. Further: potency means the concentration at half of the fitted maximal effect. In short, it runs like this:
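Tox21 10K library tested in qHTS format on ER-beta-bla HEK293T cells stimulated with 1nM E2; 16 hr treatment at 37C. Same-well CellTiter-Glo luminescence served as the cell viability measure.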

In test [5] the target is Estrogen receptor (Homo sapiens) (UniProt P03372). Briefly: qHTS assay to identify small molecule agonists of the estrogen receptor alpha (ER-alpha) signaling pathway in the presence of an antagonist (AID 1259383; calls by dose curve; further: top concentration of the series differs between compounds; nearly all actives have a fitted effect of over 15% in size). In short, it runs like this: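 In VM7Luc4E2 cells, 4,000 per well, compounds at 15 concentrations were co-incubated 22hr at 37C with 10.0nM final ICI-182,780. Luminescence from the stably transfected 4×ERE-luciferase reporter was recorded 30min after ONE-Glo addition.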

A short description of test [6]: qHTS assay to identify small molecule agonists or antagonists of the thyroid stimulating hormone receptor (TSHR) signaling pathway - wild type cell line counter screen (AID 1259384; calls by dose curve). A digest of the protocol:
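Counter screen in untransfected Hek293: compounds (15-point titration, triplicate) plus phosphodiesterase inhibitor Ro20-1724 added after 18 h plating; 30 min RT. Intracellular cAMP via competitive d2/cryptate immunoassay, 1 h incubation.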

The target of test [7] is Thyrotropin receptor (Homo sapiens) (UniProt P16473). Briefly: qHTS assay to identify small molecule antagonists of the thyroid stimulating hormone receptor (TSHR) signaling pathway (AID 1259385; calls by dose curve; further: nearly all actives have a fitted effect of over 20% in size). A digest of the protocol:
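Antagonist mode: compound-treated TSHR-expressing HEK293 cells were stimulated with 1.5 ng/mL TSH (final) in presence of Ro20-1724 for 30 min at RT. HTRF cAMP detection after 1 h; each compound tested at 15 concentrations, triplicate.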

Test [8] is described as follows: qHTS assay to identify small molecule agonists of the estrogen receptor alpha (ER-alpha) signaling pathway in the presence of an antagonist - cell viability counter screen (AID 1259386).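 Further: series mostly up to about 92 µM; cells exposed to compounds for 22 h at 37 °C before the viability read; nearly all actives have a fitted effect of over 30% in size.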 A digest of the protocol:
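Fluorescent CellTiter-Fluor viability signal from VM7Luc4E2 cells, with the reagent added during the final hour of a 22hr compound exposure at 37C in the presence of 10.0nM ICI-182,780.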

Test [9] deals with Progesterone receptor (Homo sapiens) (UniProt P06401). Briefly: qHTS assay to identify small molecule agonists of the progesterone receptor (PR) signaling pathway (AID 1346784; calls by dose curve; further: nearly all actives have a fitted effect of over 30% in size). In short, it runs like this: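 Agonist qHTS: compounds pinned onto 3,000 PR-UAS-bla HEK 293T cells per well in charcoal-stripped serum medium, 16hr at 37C, then beta-lactamase activity measured by LiveBLAzer FRET fluorescence after 2 hours at room temperature.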

Test [10] is described as follows: qHTS assay to identify small molecule antagonists of the progesterone receptor (PR) signaling pathway - cell viability counter screen (AID 1346798). Further: nearly all actives have a fitted effect of over 50% in size. Further: potency means the concentration at half of the fitted maximal effect. In short, it runs like this: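 Cytotoxicity read as CellTiter-Glo luminescence (30 min, room temperature) in the same wells as the beta-lactamase readout. HEK293T PR-UAS-bla cells in charcoal-stripped 2% FBS received compound and R5020, then 16 h at 37C, 5% CO2.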

A short description of test [11]: qHTS assay to identify small molecule agonists of the progesterone receptor (PR) signaling pathway - cell viability counter screen (AID 1346799; calls by dose curve; further: nearly all actives have a fitted effect of over 45% in size; further: potency means the concentration at half of the fitted maximal effect). A digest of the protocol: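 Cytotoxicity measured by CellTiter-Glo luminescence (30 min, RT) in the same wells as the PR beta-lactamase agonist read. Those HEK293T cells had 16 h compound treatment at 37 C in 2% charcoal-stripped FBS medium.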

The nature of test [12]: qHTS assay to identify small molecule antagonists of the TGF-beta/Smad signaling pathway - cell viability counter screen (AID 1346824). Further: nearly all actives have a fitted effect of over 50% in size. A digest of the protocol: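 Cytotoxicity counter-screen run in the same wells as the beta-lactamase Smad reporter read: CellTiter-Glo luminescence after 30 min at room temperature. HEK 293T SBE-bla cells had 5 hr compound exposure at 37 C with TGF-beta1 (0.25 ng/mL stock).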

The nature of test [13]: qHTS assay to identify small molecule agonists of the TGF-beta/Smad signaling pathway - cell viability counter screen (AID 1346829). Further: top concentration of the series differs between compounds; nearly all actives have a fitted effect of over 45% in size. A digest of the protocol:
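Luminescence from CellTiter-Glo, read after a 30 min room-temperature incubation, gives cell viability of SBE-bla HEK 293T cells treated 5 hr with compounds at 37 C.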

The nature of test [14]: qHTS assay to identify small molecule agonists of the TGF-beta/Smad signaling pathway (AID 1346859; active means well fitted activation curve with a large enough effect in the signal ratio in the repeat runs, not every such curve was filed as active; the % refers to the signal ratio; further: series mostly up to about 77 µM). A digest of the protocol: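 Fluorescence (ex 405 nm; em 460 and 530 nm) was read 2 h after LiveBLAzer FRET substrate at RT. The preceding compound treatment of overnight-plated SBE-bla HEK293T cells lasted 5 h at 37 C.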
Test [15] deals with Thyrotropin-releasing hormone receptor (Homo sapiens) (UniProt P34981). Briefly: qHTS assay to identify small molecule antagonists of the thyrotropin-releasing hormone receptor (TRHR) signaling pathway (AID 1346877; active means well fitted inhibition curve with a large enough effect in the repeat runs, not every such curve was filed as active; further: series mostly up to about 51 µM). In short, it runs like this: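 In this cell-based calcium flux format, HEK293 cells expressing TRHR received test compound for 5 min before the agonist TRH (1 nM final). Dye loading lasted 2 h at 37 °C.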

For test [16] the target is unchanged. As to the kind of experiment: qHTS assay to identify small molecule agonists of the thyrotropin-releasing hormone receptor (TRHR) signaling pathway (AID 1346891; calls by dose curve; further: series mostly up to about 58 µM). A digest of the protocol: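 Agonist-mode intracellular calcium readout: kinetic fluorescence over 3 min at 1 s intervals after compound addition to TRHR-HEK293 cells (18 h seeded, 2 h dye-loaded at 37 C). Fifteen concentrations, triplicates.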

Test [17] can be described thus: Human pregnane X receptor (PXR) small molecule agonists, qHTS cell viability counter screen (AID 1346977). Further: nearly all actives have a fitted effect of over 50% in size. Further: potency means the concentration at half of the fitted maximal effect. In short, it runs like this: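 Same-well viability read: CellTiter-Fluor added after 23 hr compound exposure, fluorescence measured 1 hr later. Cells were PXR-Luc HepG2 seeded at 2,000/well in 5% charcoal-stripped FBS medium, rested 5 hr before dosing at 37 C.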

Test [18] addresses Estrogen receptor beta (Homo sapiens) (UniProt Q92731). As to the kind of experiment: qHTS assay to identify small molecule antagonists of the estrogen receptor beta (ER-beta) signaling pathway (AID 1259378; active means well fitted inhibition curve with a large enough effect in the signal ratio in the repeat runs, not every such curve was filed as active; the % refers to the signal ratio). A digest of the protocol:
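Antagonist mode: compounds added to beta-lactamase reporter HEK293T ER-beta-UAS cells stimulated with E2 (1nM final), 16 hr at 37C. LiveBLAzer B/G FRET substrate, 2 hours room temperature, fluorescence read-out.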

In test [19] the target is Progesterone receptor (Homo sapiens) (UniProt P06401). Briefly: qHTS assay to identify small molecule antagonists of the progesterone receptor (PR) signaling pathway (AID 1346795; active means well fitted inhibition curve with a large enough effect in the signal ratio in the repeat runs, not every such curve was filed as active; the % refers to the signal ratio). In short, it runs like this:
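Antagonist mode with agonist R5020 at 1 nM final and 16 hr incubation at 37C. Reporter was beta-lactamase driven by UAS in HEK293T (PR-UAS-bla), 2% charcoal-stripped serum; signal from LiveBLAzer FRET substrate, 2 hr at room temperature.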

Sequence of Estrogen receptor (Homo sapiens) (P03372 whole entry, looked up): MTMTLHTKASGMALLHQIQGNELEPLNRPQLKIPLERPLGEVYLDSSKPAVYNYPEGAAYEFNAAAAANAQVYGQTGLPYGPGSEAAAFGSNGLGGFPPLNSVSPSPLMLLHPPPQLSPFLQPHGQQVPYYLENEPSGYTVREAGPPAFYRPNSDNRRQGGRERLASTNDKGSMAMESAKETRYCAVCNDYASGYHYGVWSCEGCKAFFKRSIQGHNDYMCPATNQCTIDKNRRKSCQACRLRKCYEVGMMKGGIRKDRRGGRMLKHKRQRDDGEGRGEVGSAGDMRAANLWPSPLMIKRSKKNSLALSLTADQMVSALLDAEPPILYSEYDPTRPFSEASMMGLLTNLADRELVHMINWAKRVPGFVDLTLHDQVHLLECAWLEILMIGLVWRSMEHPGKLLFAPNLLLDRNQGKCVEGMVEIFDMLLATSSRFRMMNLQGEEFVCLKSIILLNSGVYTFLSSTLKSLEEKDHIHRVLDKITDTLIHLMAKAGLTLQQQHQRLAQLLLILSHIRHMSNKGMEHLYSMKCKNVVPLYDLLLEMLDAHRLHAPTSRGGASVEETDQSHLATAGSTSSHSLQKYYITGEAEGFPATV
Sequence of Thyrotropin receptor (Homo sapiens) (P16473 whole entry, looked up): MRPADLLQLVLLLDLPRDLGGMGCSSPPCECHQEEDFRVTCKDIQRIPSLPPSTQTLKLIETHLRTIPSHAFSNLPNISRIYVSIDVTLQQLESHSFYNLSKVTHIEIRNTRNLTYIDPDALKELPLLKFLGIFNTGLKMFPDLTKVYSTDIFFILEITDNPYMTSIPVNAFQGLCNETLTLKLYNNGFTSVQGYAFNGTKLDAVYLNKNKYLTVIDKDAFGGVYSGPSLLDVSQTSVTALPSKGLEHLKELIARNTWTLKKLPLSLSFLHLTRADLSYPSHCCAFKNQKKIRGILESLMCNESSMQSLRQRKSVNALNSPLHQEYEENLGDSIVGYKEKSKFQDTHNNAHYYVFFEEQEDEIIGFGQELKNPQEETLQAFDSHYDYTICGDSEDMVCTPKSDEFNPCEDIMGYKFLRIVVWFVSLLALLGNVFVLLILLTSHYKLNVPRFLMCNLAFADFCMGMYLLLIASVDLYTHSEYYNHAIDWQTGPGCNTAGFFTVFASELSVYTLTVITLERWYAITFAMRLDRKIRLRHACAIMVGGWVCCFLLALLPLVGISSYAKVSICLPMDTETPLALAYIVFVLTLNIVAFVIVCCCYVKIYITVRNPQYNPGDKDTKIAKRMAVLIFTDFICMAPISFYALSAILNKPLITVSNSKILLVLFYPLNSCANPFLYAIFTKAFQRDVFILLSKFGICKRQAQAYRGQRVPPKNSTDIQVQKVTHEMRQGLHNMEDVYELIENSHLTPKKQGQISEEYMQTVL
Sequence of Thyrotropin-releasing hormone receptor (Homo sapiens) (P34981 whole entry, looked up): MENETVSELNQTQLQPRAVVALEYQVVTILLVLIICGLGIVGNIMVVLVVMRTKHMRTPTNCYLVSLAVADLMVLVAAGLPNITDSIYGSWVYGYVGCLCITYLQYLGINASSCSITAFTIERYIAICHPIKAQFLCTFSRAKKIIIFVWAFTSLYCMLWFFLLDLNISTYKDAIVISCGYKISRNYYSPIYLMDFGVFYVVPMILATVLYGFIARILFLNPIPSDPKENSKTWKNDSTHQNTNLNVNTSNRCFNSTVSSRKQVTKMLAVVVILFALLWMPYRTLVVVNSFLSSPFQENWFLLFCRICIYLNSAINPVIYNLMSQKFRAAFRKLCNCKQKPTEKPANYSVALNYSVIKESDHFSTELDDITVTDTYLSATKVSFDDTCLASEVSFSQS
Sequence of Androgen receptor (Homo sapiens) (P10275 whole entry, looked up): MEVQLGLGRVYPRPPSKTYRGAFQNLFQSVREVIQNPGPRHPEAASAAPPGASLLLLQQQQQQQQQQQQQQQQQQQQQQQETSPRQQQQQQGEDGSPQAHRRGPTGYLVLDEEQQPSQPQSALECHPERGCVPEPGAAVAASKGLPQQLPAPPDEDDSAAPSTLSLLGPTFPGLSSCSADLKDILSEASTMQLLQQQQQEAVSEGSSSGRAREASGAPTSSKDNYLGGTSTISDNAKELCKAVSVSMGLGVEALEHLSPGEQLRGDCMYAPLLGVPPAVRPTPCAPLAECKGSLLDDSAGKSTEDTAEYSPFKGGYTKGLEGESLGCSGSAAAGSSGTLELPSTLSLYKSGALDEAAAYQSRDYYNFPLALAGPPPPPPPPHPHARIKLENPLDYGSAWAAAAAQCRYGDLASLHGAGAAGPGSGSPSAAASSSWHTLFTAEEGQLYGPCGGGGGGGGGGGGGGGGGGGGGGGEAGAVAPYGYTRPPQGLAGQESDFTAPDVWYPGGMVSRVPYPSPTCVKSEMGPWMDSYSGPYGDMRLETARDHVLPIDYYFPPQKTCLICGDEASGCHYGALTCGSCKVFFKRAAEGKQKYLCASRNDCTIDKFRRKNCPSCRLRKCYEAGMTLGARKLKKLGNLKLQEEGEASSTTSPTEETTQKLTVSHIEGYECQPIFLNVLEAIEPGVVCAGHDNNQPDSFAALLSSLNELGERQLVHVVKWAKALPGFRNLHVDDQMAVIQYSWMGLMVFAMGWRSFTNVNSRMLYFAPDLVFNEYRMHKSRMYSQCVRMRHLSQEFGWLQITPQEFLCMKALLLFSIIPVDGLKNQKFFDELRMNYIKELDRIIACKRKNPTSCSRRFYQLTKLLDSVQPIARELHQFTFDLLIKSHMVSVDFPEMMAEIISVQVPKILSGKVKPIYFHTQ
Sequence of Progesterone receptor (Homo sapiens) (P06401 whole entry, looked up): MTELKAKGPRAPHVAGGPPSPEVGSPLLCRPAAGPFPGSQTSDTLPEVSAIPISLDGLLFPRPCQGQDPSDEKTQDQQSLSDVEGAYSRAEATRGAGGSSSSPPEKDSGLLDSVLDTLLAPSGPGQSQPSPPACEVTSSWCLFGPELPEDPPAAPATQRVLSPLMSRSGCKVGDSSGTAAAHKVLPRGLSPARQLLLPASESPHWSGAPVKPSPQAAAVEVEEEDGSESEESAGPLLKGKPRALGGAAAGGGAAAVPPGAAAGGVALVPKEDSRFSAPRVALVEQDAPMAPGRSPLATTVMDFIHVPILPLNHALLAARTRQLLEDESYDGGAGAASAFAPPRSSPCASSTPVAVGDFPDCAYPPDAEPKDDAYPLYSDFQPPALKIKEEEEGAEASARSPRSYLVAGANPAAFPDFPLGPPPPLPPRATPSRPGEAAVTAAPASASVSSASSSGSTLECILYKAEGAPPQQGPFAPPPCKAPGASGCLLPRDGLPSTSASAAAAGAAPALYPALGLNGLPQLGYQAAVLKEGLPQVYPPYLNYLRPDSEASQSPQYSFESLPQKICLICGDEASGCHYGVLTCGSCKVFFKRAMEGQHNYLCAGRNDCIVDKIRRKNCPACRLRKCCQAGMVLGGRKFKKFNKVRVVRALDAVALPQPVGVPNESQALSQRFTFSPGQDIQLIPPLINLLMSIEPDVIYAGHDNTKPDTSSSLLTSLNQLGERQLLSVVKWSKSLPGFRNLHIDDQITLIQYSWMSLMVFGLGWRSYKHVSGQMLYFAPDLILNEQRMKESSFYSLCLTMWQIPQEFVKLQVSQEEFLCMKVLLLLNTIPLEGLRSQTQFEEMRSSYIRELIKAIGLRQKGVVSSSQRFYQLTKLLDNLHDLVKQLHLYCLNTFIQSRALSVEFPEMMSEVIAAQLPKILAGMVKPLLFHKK
Sequence of Estrogen receptor beta (Homo sapiens) (Q92731 whole entry, looked up): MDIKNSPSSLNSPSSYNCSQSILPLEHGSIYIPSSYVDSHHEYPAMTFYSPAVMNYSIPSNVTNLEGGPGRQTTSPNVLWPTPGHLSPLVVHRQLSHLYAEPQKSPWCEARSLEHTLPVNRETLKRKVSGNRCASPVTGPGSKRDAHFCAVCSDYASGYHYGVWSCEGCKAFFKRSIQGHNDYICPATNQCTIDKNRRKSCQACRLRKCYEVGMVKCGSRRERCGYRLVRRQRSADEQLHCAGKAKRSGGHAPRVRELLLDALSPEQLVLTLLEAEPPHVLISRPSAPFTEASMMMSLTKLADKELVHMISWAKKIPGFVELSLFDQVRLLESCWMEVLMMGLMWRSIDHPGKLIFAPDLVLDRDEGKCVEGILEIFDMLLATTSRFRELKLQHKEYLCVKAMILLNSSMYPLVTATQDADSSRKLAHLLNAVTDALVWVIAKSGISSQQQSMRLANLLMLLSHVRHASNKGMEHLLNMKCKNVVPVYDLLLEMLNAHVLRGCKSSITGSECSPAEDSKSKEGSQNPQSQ

Take `OCCCc1cccnc1`: the Potency result in test [1], in [2], in [3], in [4], in test [5] and in test [7] was “inactive” throughout. Further, the Potency result in test [8], in test [10], in test [11], in test [12], in test [13] and in test [14] was “inactive” throughout. Further, the Potency result in [15], in [16] and in [17] was “inactive” each time. Besides, the molecule was called inactive in test [6] and in [9].
Consider `C=CC(=O)OCC(O)COc1ccccc1` (stereo not drawn), for which the Potency result in [18], in test [4], in [5], in test [8], in test [11] and in test [12] was “inactive” each time. In addition, the Potency result in test [13], in [14], in [15], in test [16] and in [17] was “inactive” in each case. The outcome in test [9] was inactive.
With `C=CC(=O)OCCC#N`, the Potency result in test [18], in test [4], in [7], in test [8], in test [19] and in test [10] was “inactive” in each case. For the same molecule, the Potency result in [11], in [12], in test [13], in test [14], in test [15] and in test [16] was “inactive” in each case. Moreover, the Potency result in [17] was “inactive”. Also, the call in test [6] and in [9] was inactive.
Turning to `C[C@H]1O[C@@H](O[C@H]2[C@@H](O)C[C@H](O[C@H]3[C@@H](O)C[C@H](O[C@H]4CC[C@@]5(C)[C@H](CC[C@@H]6[C@@H]5C[C@@H](O)[C@]5(C)[C@@H](C7=CC(=O)OC7)CC[C@]65O)C4)O[C@@H]3C)O[C@@H]2C)C[C@H](O)[C@@H]1O`, the Potency entry in test [1], in test [8] and in test [17] was “inactive” each time. Moreover, the Potency was 86.4 nM (active) and 95.8 nM (active) in [2]; 0.172 µM (active) in [3]; 61.2 nM (active) and 76.1 nM (active) in [4]; 86.4 nM (active) and 121 nM (active) in test [10]; 122 nM (active) and 191 nM (active) in [11]. In addition, the result in test [9] was inactive.
Regarding `Cc1c(C(=O)O)cccc1[N+](=O)[O-]`, the Potency result in [1], in test [2], in test [3], in test [4], in [7] and in test [8] was “inactive” each time. Moreover, the Potency result in [19], in test [12], in test [13], in test [14], in test [15] and in test [16] was “inactive” throughout. Further, the Potency entry in test [17] was “inactive”. Further, the outcome in [6] and in test [9] was inactive.
Take `Clc1ccc(C(Cn2ccnc2)OCc2c(Cl)cccc2Cl)c(Cl)c1` (stereo not drawn): the Potency result in test [1], in [3], in test [5], in test [7], in test [8] and in [12] was “inactive” in each case. Further, the Potency result in [13] and in test [14] was “inactive” each time. Moreover, the Potency is 29.8 µM (active) in test [2]; 23.7 µM (active) in [4]; 5.96 µM (active) in [10]; 5.96 µM (active) in test [11]; 23.7 µM (active) in test [17]. In addition, the result in test [6] was inactive.
As to `OCCCCl`, the Potency result in test [1], in test [2], in [3], in test [4], in [5] and in test [7] was “inactive” throughout. Also, the Potency entry in [8], in test [19], in test [10], in test [12], in test [13] and in [14] was “inactive” throughout. Besides, the Potency result in test [15], in [16] and in test [17] was “inactive” each time. The molecule was classed as inactive in [6] and in [9].
`CC(=O)OC1CCCCC1`: the Potency entry in test [1], in test [2], in test [3], in [4], in test [5] and in [7] was “inactive” throughout. The Potency result in [10], in test [11], in [12], in [13], in [14] and in test [16] was “inactive” throughout. Moreover, in [17], the Potency result was “inactive”. Also, the call in test [9] was inactive.
